# Laboratory results taken from PubChem BioAssay (NCATS).
# Inconclusive results are not listed. Entries that show only a call come without a potency. Calls of active or inactive are those of the source. The call rests on the fitted dose curve; in most records, active means well fitted cell-killing curve with a large enough effect; inconclusive means small, poorly fitted or top-dose-only effect, or effect the other way; inactive means flat fitted curve, though single readings scatter.
# System: SKOV3
# Assay: Primary qHTS to identify gynecologic anti-cancer compounds using libraries of approved drugs and bioactive compounds (AID 1345084); further: nearly all actives have a fitted effect of over 55% in size
# Conditions: Gynecologic cancer cell panel viability, ATPlite luminescence, 48 h; series mostly up to 57.5 µM
# Outline: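 Cells, 1,000 per well, plated 16 h, then exposed 48 h at 37 C to compounds. Viability by ATPlite luminescence after 15 min at room temperature.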
# Potency means the concentration at half of the fitted maximal effect.
row,Compound,Potency
1,O=[N+]([O-])c1ccc(-[n+]2nc(-c3ccccc3)nn2-c2ccc(I)cc2)cc1,inactive
2,COc1ccccc1NC(=O)Nc1ccc2ccccc2c1,inactive
3,C=C(C)C(=O)OC1[C@@H]2C(=C)C(=O)O[C@@H]2C[C@@H](C)[C@@H]2C=CC(=O)[C@@]12C (stereo not given in full),inactive
4,COc1cc2ncnc(Nc3ccc(Oc4ccccc4)cc3)c2cc1OC,28.2 µM (active)
5,CCC(C)n1cc(C)c2c(C(=O)NCc3c(C)cc(C)[nH]c3=O)cc(-c3ccc(N4CCNCC4)nc3)cc21 (stereo not given),inactive
6,Cn1c(NC[C@@H](N)Cc2ccccc2)nc(-c2ccncc2)c(-c2ccc3ccccc3c2)c1=O,inactive
7,CC(=O)N1c2ccc(-c3ccc(C(=O)O)cc3)cc2C(Nc2ccc(Cl)cc2)CC1C (stereo not given),3.98 µM (active)
8,COc1ccc(C(=O)N(CCC(C)C)Cc2nc(C)c(C)n2Cc2ccccc2C)c(OC)c1,inactive
9,Cc1ccc(C(=O)N2CCN(c3ccc([N+](=O)[O-])cc3)CC2)cc1Cl,inactive
10,CN(C)C(=O)c1cc2cnc(Nc3ccc(N4CCNCC4)cn3)nc2n1C1CCCC1,inactive
11,C=C1/C(=C/C=C2\CCC[C@]3(C)[C@@H]([C@H](C)/C=C/C(=O)C4CC4)CC[C@@H]23)C[C@@H](O)C[C@@H]1O,inactive
12,CC(C)(C)c1ccc(-c2nc3ccccc3[nH]2)cc1,1 µM (active)
13,CCN1CCN(Cc2ccc(-c3cc4c(NC(C)c5ccccc5)ncnc4[nH]3)cc2)CC1 (stereo not given),3.55 µM (active)
14,CN1CCN(C(=O)c2ccc(Nc3nccc(-c4cccs4)n3)cc2Cl)CC1,inactive
15,Cc1ccc2c(Nc3ccc(Cl)cc3)nccc2c1Nc1ncccc1-c1ncnc2nc[nH]c12,15.8 µM (active)
16,Cc1ccc(C2(COC(=O)C(C)C)CO2)c(OC(=O)C(C)C)c1 (stereo not given),inactive
17,COc1cc2ncnc(Oc3cccc(NC(=O)Nc4cc(C(C)(C)C(F)(F)F)on4)c3)c2cc1OC,inactive
18,CN(CCCNC(=O)c1ccc2nc3c(c(Cl)c2c1)CCCC3)Cc1ccccc1,inactive
19,CCN(CCCOc1ccc2c(Nc3cc(CC(=O)Nc4cccc(F)c4)[nH]n3)ncnc2c1)CCOP(=O)(O)O,15.8 µM (active)
20,OCC(Cc1ccccc1)Nc1nc(Oc2ccc3c(c2)CCC3)nc2c1ncn2Cc1ccc(-c2ccccc2)cc1 (stereo not given),inactive
21,O=C(NC(NC(=S)Nc1ccc(F)c([N+](=O)[O-])c1)C(Cl)(Cl)Cl)C(c1ccccc1)c1ccccc1 (stereo not given),inactive
22,CC1CCC2C(=CCC(O)C2(C)C)C1(C)Cc1c(O)cc(CO)c(C=O)c1O (stereo not given),inactive
23,CCCCn1c(-c2ccccc2)nc(-c2ccccc2)c1CN(Cc1ccc2c(c1)OCO2)Cc1ccc2c(c1)OCO2,inactive
24,COc1ccc(CNC(=O)Nc2ncc([N+](=O)[O-])s2)cc1,inactive
25,O=C(NCc1ccc(Oc2ccccc2)cc1)c1nc(-c2cc(Br)c(O)c(Br)c2)no1,inactive
